Screening results from PubChem.
Tau fibril FP = blocks human tau fibril formation measured by polarization; AID 1468; Potency, µM (doses to about 57.7 µM), actives largely listed as inhibitors; K18 P301L tau heparin fibrillization, Alexa594 FP, 6 h; 0.39% of 280,000 active; P10636; also: nearly all actives have a fitted effect of over 55% in size
Target sequence (P10636 561-689 P618L limits assumed): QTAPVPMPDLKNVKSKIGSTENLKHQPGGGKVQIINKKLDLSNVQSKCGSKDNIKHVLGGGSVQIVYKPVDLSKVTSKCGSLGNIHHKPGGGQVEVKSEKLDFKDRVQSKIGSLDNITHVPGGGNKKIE
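Read-out: fluorescence polarization of Alexa 594-labeled tau (0.24 uM), 555 nm excitation, 632 nm emission. Mixtures held 15 uM unlabeled K18 P301L, compound and 20 uM heparin, pH 7 acetate buffer, incubated 6 hr at 37 C.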
Tau fluor cs = counter-screen for tau fibril formation inhibitors | 0.93% of 280,000 active | tau K18 P301L Alexa594 fluorescence, heparin fibrillization | AID 1463 | Potency, µM (series often up to 57.7 µM); also: nearly all actives have a fitted effect of over 55% in size
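Human tau K18 P301L (15 uM unlabeled, 0.24 uM Alexa 594-labeled) in 100 mM sodium acetate pH 7 with 20 uM heparin, 6 hr at 37 C. ThT 30 uM added, 1 hr ambient; Alexa 594 FP and total fluorescence read at 555/632 nm.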
Tau ThT inhib = inhibitors of human tau fibril formation, thioflavin T binding. recombinant tau K18 P301L, heparin-induced fibrillization, ThT fluorescence. Potency, µM (highest dose often 57.4 µM), usual class: inhibitors. 2.1% of 270,000 active; also: nearly all actives have a fitted effect of over 55% in size
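Fibril formation assay: tau K18 P301L at 15 uM with trace Alexa 594 label, heparin inducer 20 uM, pH 7 sodium acetate buffer, 37 C for 6 hr; endpoint ThT signal.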
Coupling enz = inhibits coupling enzyme system, counter-screen for aldolase hits. 0.67% of 290,000 active. coupling enzyme system counterscreen, AmpLite Red fluorescence. AID 2472. activity change, negative = inhibition, % at 58.2 µM, hits read low; in the data active = activity change below about -30%
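Compounds tested against the coupling enzymes alone at 57.5 uM final; readout was AmpLite Red fluorescence (525/598 nm) after 20 min at RT.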
JMJD2E inh = blocks human JMJD2E demethylase activity. B2RXH2. JMJD2E catalytic domain, FDH-coupled NADH fluorescence (FDH is formaldehyde dehydrogenase). Potency, µM (titrated, usually from 57.1 µM), usual class: inhibitors. 1.6% of 230,000 active; active = well fitted inhibition curve with a large enough effect, not every such curve was filed as active; inconclusive = small, poorly fitted or top-dose-only effect, or another doubt; inactive = no such curve, though single readings can be large or run the other way; also: nearly all actives have a fitted effect of over 50% in size
Target sequence (B2RXH2 1-337 limits assumed): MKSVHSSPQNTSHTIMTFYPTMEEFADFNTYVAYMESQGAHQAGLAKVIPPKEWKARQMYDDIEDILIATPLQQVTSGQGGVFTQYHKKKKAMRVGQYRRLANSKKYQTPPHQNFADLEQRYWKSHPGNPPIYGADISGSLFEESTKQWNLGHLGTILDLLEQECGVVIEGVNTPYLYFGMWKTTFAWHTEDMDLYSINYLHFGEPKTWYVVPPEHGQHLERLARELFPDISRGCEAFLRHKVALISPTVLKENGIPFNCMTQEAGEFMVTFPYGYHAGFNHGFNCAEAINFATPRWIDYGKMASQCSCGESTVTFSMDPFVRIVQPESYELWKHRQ
Of the large screens only hits and unclear results are named; the others gave an inactive call; [ ] = dose if it differs, or a comment. Shown are actives, neighbours in structure and some others; about 3% of the full set was active somewhere. Unless noted, calls follow the shape of the dose curve; as a rule, active = well fitted curve in the direction sought with a large enough effect; inconclusive = small, poorly fitted or top-dose-only effect, or another doubt; inactive = no such curve, though single readings can be large; an effect the other way counts as inactive or inconclusive.

Cc1cc(/C=C2/C(=O)NN(c3ccccc3)C2=O)c(C)n1-c1ccc(O)cc1	Tau ThT inhib 13µM
CCOC(=O)C1=C(Cc2ccc(OC)cc2)C(=O)c2ccccc2C1=O	Tau fibril FP 13µM, Tau fluor cs inconclusive, Tau ThT inhib 8.9µM, Coupling enz -56, JMJD2E inh inconclusive
COc1cc(/C=C2\NC(=S)N(C)C2=O)ccc1O	Tau ThT inhib inconclusive
COc1ccccc1CNc1ncncc1-c1ccccc1OC	none (no result: Tau fibril FP, Tau fluor cs, Tau ThT inhib, JMJD2E inh)
Cc1ccc2occ(CC(=O)Nc3ccc(S(=O)(=O)N4CCC(C)CC4)cc3)c2c1	Tau fibril FP 8.91µM, Tau fluor cs inconclusive (no result: Coupling enz, JMJD2E inh)
O=C(Nc1cccc(F)c1)c1ccc(-c2ccccc2C(F)(F)F)o1	Tau fibril FP inconclusive, Tau fluor cs inconclusive
CCCc1cc(C(=O)Nc2c(C)nn(Cc3c(Cl)cccc3Cl)c2C)no1	none (no result: Coupling enz, JMJD2E inh)
Cc1ccc(C(=O)Nc2nc3ccccc3c(=O)s2)cc1	none
O=C(N/N=C\c1ccc([N+](=O)[O-])o1)c1cncc(Br)c1	none (no result: Tau ThT inhib)
CCCN1C(=O)/C(=C2\SC(N3CCCCC3)=NC2=O)c2ccccc21	Tau fluor cs inconclusive, Tau ThT inhib 15.8µM
COc1ccc2c(c1)c(/C=N/Nc1nc3ccccc3[nH]1)c(C)n2C	Tau fibril FP inconclusive, Tau fluor cs 28µM[quencher], Tau ThT inhib 22µM, JMJD2E inh inconclusive
Cc1ccc(CCNC(=O)c2c[nH]c3ccc(S(=O)(=O)Nc4ccc(C)cc4C)cc3c2=O)cc1	Tau fibril FP 4.5µM, Tau fluor cs inconclusive (no result: Coupling enz, JMJD2E inh)
O=C1c2ccc3c4c(ccc(c24)C(=O)N1c1cccc(O)c1)C(=O)N(c1cccc(O)c1)C3=O	none
CCN(CC)S(=O)(=O)c1ccc(N2CCOCC2)c(NC(=O)c2cccc3ccccc23)c1	JMJD2E inh inconclusive
CC(C)c1ccc(Nc2c(-c3ccco3)nc3ccccn23)cc1	Tau fluor cs inconclusive (no result: Coupling enz, JMJD2E inh)
CCOC(=O)c1nc2sc(C)c(C)c2c(=O)[nH]1	JMJD2E inh inconclusive
Cc1ccc2c(CC(=O)Nc3ccc(S(=O)(=O)N4CCC(C)CC4)cc3)coc2c1	Tau fibril FP 10µM, Tau fluor cs inconclusive (no result: Coupling enz, JMJD2E inh)
CCOC(=O)N1CCN(S(=O)(=O)c2cc(C)c(C)cc2C)CC1	none
COc1ccccc1CNC(=O)Cn1ncc2c(C)n(Cc3ccccc3Cl)c(C)c2c1=O	Tau ThT inhib inconclusive (no result: Coupling enz, JMJD2E inh)
COc1cc(/C=N/NC(=O)c2ccc(CN3C(=O)c4cccc5cccc3c45)cc2)cc(OC)c1O	Tau fibril FP inconclusive, Tau fluor cs inconclusive, Tau ThT inhib inconclusive, JMJD2E inh 22µM
Oc1ccc(/C=C/c2ccc3ccccc3n2)cc1	Tau fluor cs inconclusive, Tau ThT inhib inconclusive, JMJD2E inh inconclusive
Cc1ccc(Sc2ccccc2CN(C)C)c(N)c1	none (no result: Tau fibril FP, Tau fluor cs, Tau ThT inhib, JMJD2E inh)
Cc1cc(O)c2c(c1O)C(=O)C(O)=C(O)C2=O	Tau fibril FP 17.8µM, Tau fluor cs inconclusive, Tau ThT inhib 12.6µM, JMJD2E inh inconclusive
S=c1[nH]c2ccccc2s1	JMJD2E inh 20µM
Cc1ccc(C)c(N2CCN(C(=O)C3CCN(c4nc(-c5ccc(C(C)C)cc5)no4)CC3)CC2)c1	Tau ThT inhib inconclusive (no result: Coupling enz, JMJD2E inh)
Cc1ccc(NC(=O)Nc2ccccc2)cc1[N+](=O)[O-]	Tau fibril FP inconclusive, Tau fluor cs inconclusive, Tau ThT inhib inconclusive
Cc1ccc(S(=O)(=O)/N=C2/C=C(C3C(=O)CC(C)(C)CC3=O)C(=O)c3ccccc32)cc1	Tau fibril FP 22µM, Tau fluor cs 8.9µM[quencher], Tau ThT inhib 8.9µM, Coupling enz -48, JMJD2E inh inconclusive
O=C1N=C(N2CCOCC2)S/C1=C1\C(=O)N(Cc2ccccc2)c2ccccc21	Tau ThT inhib inconclusive
COc1ccc(NS(=O)(=O)c2ccc3nc(COc4cccc5ccccc45)[nH]c3c2)cc1	Tau fibril FP 22µM, Tau fluor cs 10µM[quencher]
COc1cc(/C=N/NC(=O)CSc2cc(C)c(Br)cc2C)ccc1O	Tau fluor cs 25µM[quencher], Tau ThT inhib inconclusive
COc1ccc(-c2cc(C(F)(F)F)nc(NCc3ccccc3)n2)cc1	Tau fibril FP inconclusive (no result: Coupling enz, JMJD2E inh)
CCNC(=O)c1ccc(-n2c(-c3ccccc3)cc3c2CCCCC3)cc1	Tau fibril FP 11.2µM, Tau fluor cs inconclusive (no result: Coupling enz, JMJD2E inh)
COc1ccc2c(c1)c1c(c(=O)n(Cc3ccccc3)c(=O)n1CC(=O)NCc1ccccc1Cl)n2C	none (no result: Coupling enz, JMJD2E inh)
CCOc1ccc(NC2=C(OC)C(=O)c3ccccc3C2=O)cc1	Tau fibril FP inconclusive, Tau fluor cs inconclusive, Tau ThT inhib 10µM, JMJD2E inh 14µM
O=C(NC(CSCc1ccccc1)C(=O)N/N=C/c1ccc(O)cc1O)c1ccc([N+](=O)[O-])cc1 (configuration not stated)	Tau fibril FP inconclusive, Tau fluor cs 12.6µM[quencher], Tau ThT inhib inconclusive, JMJD2E inh inconclusive
Cc1ccccc1CNCCCSc1nnnn1-c1ccccc1	none (no result: Coupling enz, JMJD2E inh)
CCCC(=O)NC(NC(=S)Nc1ccc(N=Nc2ccccc2)cc1)C(Cl)(Cl)Cl (configuration not stated)	Tau fibril FP inconclusive, Tau fluor cs inconclusive, Tau ThT inhib 14µM
CCOc1ccc(-n2c(SCC(=O)Nc3cc(C)ccc3C)nc3c([nH]c4ccccc43)c2=O)cc1	none (no result: Coupling enz, JMJD2E inh)
CN(C)c1ccc(C(=S)NCc2ccco2)cc1	Tau fluor cs inconclusive, Tau ThT inhib 10µM
N#CC(C#N)=C1C(=O)N(CCN2CCOCC2)c2ccccc21	Tau fibril FP inconclusive, Coupling enz -36, JMJD2E inh inconclusive (no result: Tau ThT inhib)
Cc1cc(C=C2C(=O)c3ccccc3C2=O)c(C)n1C	Tau ThT inhib 11µM
COc1cccc(Cn2c(CNS(=O)(=O)c3ccc(F)c(Cl)c3)nc3cccnc32)c1	none (no result: Coupling enz, JMJD2E inh)
CCCNC(=O)Cn1c(=O)c2cccn2c2cccnc21	none (no result: Coupling enz, JMJD2E inh)
Cc1cccc(C)c1NC(=O)C1CCCN(S(=O)(=O)c2c(C)noc2/C=C/N(C)C)C1 (configuration not stated)	Tau ThT inhib inconclusive (no result: Coupling enz, JMJD2E inh)
Cn1nc(C(=O)Nc2ccc(F)c(Cl)c2)c2c1-c1ccccc1S(=O)(=O)C2	none (no result: Coupling enz, JMJD2E inh)
O=C(O)c1ccc(N/N=C/c2c[nH]c3ccccc23)cc1	none (no result: Tau fibril FP, Tau fluor cs, Tau ThT inhib, JMJD2E inh)
COCCCNC(=S)N/N=C/c1ccc(O)cc1O	JMJD2E inh 18µM
O=c1c2oc3ccccc3c2n(Cc2ccc(Cl)cc2)c(=O)n1Cc1ccccc1	Tau fibril FP inconclusive (no result: Coupling enz, JMJD2E inh)
O=C(Nc1cccc(-c2csc(-c3ccccc3)n2)c1)c1cccs1	Tau fibril FP 14µM, Tau fluor cs inconclusive, Tau ThT inhib inconclusive, JMJD2E inh inconclusive
O=C(Cn1c(=O)n(CCc2c[nH]c3ccccc23)c(=O)c2cccnc21)Nc1ccccc1F	Tau fluor cs inconclusive
